Reference: PubChem BioAssay (Tox21)
Results filed as inconclusive are left out. Activity calls are given as the source filed them. Unless noted, calls come from the whole dose curve; as a rule, active = well fitted curve in the direction sought with a large enough effect in the repeat runs; inconclusive = weak or mixed curves; inactive = no such curve, though single readings can be large; an effect the other way counts as inactive or inconclusive.

Columns and labels:
[1] = qHTS assay to test for compound auto fluorescence at 535 nm (green) in HEK293 cells (AID 720680)
[2] = qHTS assay to test for compound auto fluorescence at 460 nm (blue) in HEK293 cell free culture (AID 720681)
How it was run: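 Compounds were added to cell-free DMEM with 10% FBS and fluorescence read directly. The blue channel used 405 nm excitation and 460 nm emission, with triamterene as the reference fluorophore.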

[3] = qHTS assay to test for compound auto fluorescence at 535 nm (green) in HEK293 cell free culture (AID 720682)
How it was run: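 Using fluorescein as calibrant, autofluorescence was quantified at 485/535 nm in cell-free DMEM containing 10% FBS after pintool addition of compound or vehicle.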

[4] = qHTS assay to test for compound auto fluorescence at 590 nm (red) in HEK293 cell free culture (AID 720683)
How it was run: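 Cell-free wells of DMEM with 10% FBS received compound, and intrinsic fluorescence was read at excitation/emission 540/590 nm. Values expressed as equivalence to Rose Bengal sodium.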

[5] = qHTS assay to test for compound auto fluorescence at 460 nm (blue) in HepG2 cell free culture (AID 720685)
How it was run: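 Cell-free plates of MEM plus 10% FBS received 23 nL compound or DMSO vehicle; blue-channel (405/460 nm) intensity scored against triamterene as reference fluorophore.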

[6] = qHTS assay to test for compound auto fluorescence at 535 nm (green) in HepG2 cell free culture (AID 720686)
[7] = qHTS assay to test for compound auto fluorescence at 460 nm (blue) in HepG2 cells (AID 720687)
How it was run: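 HepG2 cells in MEM with 10% FBS, attached overnight at 37 C, were exposed to compound or DMSO for 1 hr at 37 C, 5% CO2. Blue fluorescence was read at 405/460 nm, with triamterene as reference fluorophore.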

[8] = qHTS assay to identify small molecule antagonists of the glucocorticoid receptor (GR) signaling pathway - cell viability counter screen (AID 720693); note: nearly all actives have a fitted effect of over 55% in size
[9] = qHTS assay for identifying genotoxic compounds that show differential cytotoxicity against isogenic chicken DT40 cell lines with known DNA damage response pathways - wild type cell line (AID 743012); note: nearly all actives have a fitted effect of over 60% in size
How it was run: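 Viability of DNA repair-proficient chicken DT40 cells was assessed by CellTiter-Glo luminescence following 40 h compound exposure at 37 C/5% CO2.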

[10] = qHTS assay for identifying genotoxic compounds that show differential cytotoxicity against isogenic chicken DT40 cell lines with known DNA damage response pathways - Rev3 mutant cell line (AID 743014); note: nearly all actives have a fitted effect of over 55% in size
[11] = qHTS assay for identifying genotoxic compounds that show differential cytotoxicity against isogenic chicken DT40 cell lines with known DNA damage response pathways - Rad54/Ku70 mutant cell line (AID 743015); note: nearly all actives have a fitted effect of over 60% in size
[12] = qHTS assay to identify small molecule antagonists of the androgen receptor (AR) signaling pathway - cell viability counter screen (AID 743033; note: nearly all actives have a fitted effect of over 45% in size)
[13] = qHTS assay to identify small molecule antagonists of the thyroid receptor (TR) signaling pathway - cell viability counter screen (AID 743064); note: nearly all actives have a fitted effect of over 50% in size
How it was run: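 Counter screen for cytotoxicity: compound plus T3 (1 nM final) on GH3.TRE-Luc cells, 23.5 h at 37 °C, then fluorescence viability readout with CellTiter-Fluor.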

[14] = biological target: Glucocorticoid receptor (Homo sapiens) (UniProt P04150); assay: qHTS assay to identify small molecule agonists of the glucocorticoid receptor (GR) signaling pathway (AID 720691; active = well fitted activation curve with a large enough effect in the signal ratio in the repeat runs, not every such curve was filed as active; the % refers to the signal ratio)
How it was run: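 Compounds in DMSO, alongside positive controls, were added to GR-bla HeLa reporter cells and incubated 18 h at 37 C; GRE-driven beta-lactamase was detected by fluorescence after 2 h with FRET substrate at room temperature.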

[15] = biological target: Glucocorticoid receptor (Homo sapiens) (UniProt P04150); assay: qHTS assay to identify small molecule antagonists of the glucocorticoid receptor (GR) signaling pathway (AID 720692; active = well fitted inhibition curve with a large enough effect in the signal ratio in the repeat runs, not every such curve was filed as active; the % refers to the signal ratio)
How it was run: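 In a 1536-well cell format, compounds were added 4 h after seeding GR-bla HeLa cells, together with dexamethasone at 5 nM final; reporter activity was measured by FRET-substrate fluorescence following 18 h at 37 C.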

[16] = qHTS assay to identify small molecule antagonists of the androgen receptor (AR) signaling pathway using the MDA cell line - cell viability counter screen (AID 743041; note: nearly all actives have a fitted effect of over 45% in size)
How it was run: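 Cytotoxicity counter screen: MDA-kb2 AR-luc cells, compound + R1881, 16 h, 37C, 0% CO2; CellTiter-Fluor added at 15.5 h, fluorescence read after 30 min.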

[17] = biological target: Androgen receptor (Homo sapiens) (UniProt P10275); assay: qHTS assay to identify small molecule agonists of the androgen receptor (AR) signaling pathway using the MDA cell line (AID 743040; note: nearly all actives have a fitted effect of over 20% in size)
How it was run: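 Luciferase read-out, ONE-Glo, 30 min RT. Cells: MDA-kb2 AR-luc, MMTV promoter with AR and GR response elements. Compound exposure 16 h, 37C, 0% CO2, after 5 h pre-incubation. qHTS agonist mode.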

[18] = biological target: Androgen receptor (Homo sapiens) (UniProt P10275); assay: qHTS assay to identify small molecule antagonists of the androgen receptor (AR) signaling pathway using the MDA cell line (AID 743042; note: nearly all actives have a fitted effect of over 55% in size)
How it was run: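 MDA-kb2 breast carcinoma cells carrying MMTV-luciferase (AR/GR responsive) were co-treated with compounds and the agonist R1881 for 16 h at 37C. Inhibition read as ONE-Glo luminescence; CellTiter-Fluor fluorescence measured in parallel for cytotoxicity.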

[19] = biological target: Androgen receptor (Homo sapiens) (UniProt P10275); assay: qHTS assay to identify small molecule antagonists of the androgen receptor (AR) signaling pathway (AID 743035; active = well fitted inhibition curve with a large enough effect in the signal ratio in the repeat runs, not every such curve was filed as active; the % refers to the signal ratio)
How it was run: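 Reporter HEK293 cells were exposed to compounds and R1881 overnight (16 h, 37C); beta-lactamase activity was then quantified by FRET fluorescence.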

[20] = qHTS assay to test for compound auto fluorescence at 590 nm (red) in HepG2 cell free culture (AID 720684)
How it was run: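 Rose Bengal sodium served as the reference for red signal. Test compounds were dispensed into serum-containing MEM (10% FBS) without cells, and plates were read at 540/590 nm.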

Measured: Potency

Glucocorticoid receptor (Homo sapiens), sequence (P04150 whole entry, looked up): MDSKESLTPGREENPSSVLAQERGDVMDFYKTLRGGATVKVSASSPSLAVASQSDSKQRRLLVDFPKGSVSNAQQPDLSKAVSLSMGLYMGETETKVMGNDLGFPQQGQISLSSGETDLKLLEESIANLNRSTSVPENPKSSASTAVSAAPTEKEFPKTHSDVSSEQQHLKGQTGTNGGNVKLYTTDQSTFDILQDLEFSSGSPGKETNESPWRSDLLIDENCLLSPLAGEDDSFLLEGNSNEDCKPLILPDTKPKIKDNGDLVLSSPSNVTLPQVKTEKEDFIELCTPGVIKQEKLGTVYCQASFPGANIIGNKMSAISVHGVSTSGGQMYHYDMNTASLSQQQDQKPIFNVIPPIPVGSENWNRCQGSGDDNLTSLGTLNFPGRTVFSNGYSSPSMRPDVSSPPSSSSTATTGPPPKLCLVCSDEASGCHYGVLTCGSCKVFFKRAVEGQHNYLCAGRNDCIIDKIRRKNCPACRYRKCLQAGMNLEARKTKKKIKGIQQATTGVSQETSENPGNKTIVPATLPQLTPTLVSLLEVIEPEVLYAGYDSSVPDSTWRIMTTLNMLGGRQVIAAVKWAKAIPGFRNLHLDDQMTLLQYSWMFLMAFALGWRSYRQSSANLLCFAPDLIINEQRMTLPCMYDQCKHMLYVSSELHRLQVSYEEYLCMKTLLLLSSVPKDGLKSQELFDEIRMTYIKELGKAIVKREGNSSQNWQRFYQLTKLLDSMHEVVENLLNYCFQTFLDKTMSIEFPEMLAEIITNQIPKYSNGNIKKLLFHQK
Androgen receptor (Homo sapiens), sequence (P10275 whole entry, looked up): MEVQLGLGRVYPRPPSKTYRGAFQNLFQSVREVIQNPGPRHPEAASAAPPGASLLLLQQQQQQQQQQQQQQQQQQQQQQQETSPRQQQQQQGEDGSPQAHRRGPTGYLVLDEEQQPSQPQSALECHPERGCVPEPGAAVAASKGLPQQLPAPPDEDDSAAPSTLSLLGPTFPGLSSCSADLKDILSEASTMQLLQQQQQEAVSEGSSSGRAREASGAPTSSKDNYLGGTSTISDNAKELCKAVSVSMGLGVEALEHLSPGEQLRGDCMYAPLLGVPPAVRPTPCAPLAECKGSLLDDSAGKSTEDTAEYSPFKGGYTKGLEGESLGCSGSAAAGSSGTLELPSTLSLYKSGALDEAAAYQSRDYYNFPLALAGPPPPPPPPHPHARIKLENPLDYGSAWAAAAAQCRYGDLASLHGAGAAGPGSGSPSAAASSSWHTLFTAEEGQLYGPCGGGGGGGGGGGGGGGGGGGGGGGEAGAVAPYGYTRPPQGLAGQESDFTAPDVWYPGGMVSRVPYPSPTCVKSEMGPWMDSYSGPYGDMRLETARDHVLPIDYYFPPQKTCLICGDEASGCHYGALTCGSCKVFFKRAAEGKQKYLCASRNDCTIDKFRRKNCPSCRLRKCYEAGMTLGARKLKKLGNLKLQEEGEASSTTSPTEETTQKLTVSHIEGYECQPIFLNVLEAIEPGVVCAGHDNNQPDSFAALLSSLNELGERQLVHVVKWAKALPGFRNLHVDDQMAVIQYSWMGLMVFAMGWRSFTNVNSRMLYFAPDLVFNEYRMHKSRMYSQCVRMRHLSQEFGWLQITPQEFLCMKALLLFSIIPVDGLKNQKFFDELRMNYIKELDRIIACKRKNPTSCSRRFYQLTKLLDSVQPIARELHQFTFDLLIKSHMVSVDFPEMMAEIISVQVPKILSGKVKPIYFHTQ

CC[C@@]1(c2ccccc2)NC(=O)N(C)C1=O
not listed: [14] | [15] | [16] | [17] | [18] | [19] | [20]
inactive: all other assays above

COC(=O)C(c1ccccc1Cl)N1CCc2sccc2C1 (stereo not drawn)
not listed: [8] | [9] | [10] | [11] | [17] | [18] | [19] | [20]
inactive: all other assays above

O=C(O)Cc1ccccc1Oc1ccc(Cl)cc1Cl
not listed: [6] | [13] | [15] | [16] | [17] | [18] | [19] | [20]
inactive: all other assays above

O=c1c(O)c(O)c1=O
not listed: [15] | [16] | [17] | [18] | [19] | [20]
inactive: all other assays above

O=P(O)(O)C(O)(Cc1cccnc1)P(=O)(O)O
not listed: [8] | [15] | [17] | [18] | [19] | [20]
inactive: all other assays above

COCc1nnc(-c2ccc[n+]([O-])c2)n1-c1c(Cl)c(Cl)cc2[nH]c(=O)c(=O)[nH]c12
not listed: [14] | [15] | [19] | [20]
inactive: all other assays above

NNC(=O)OCc1ccccc1
not listed: [6] | [8] | [14] | [15] | [20]
inactive: all other assays above

Cc1cc(N)no1
not listed: [3] | [17] | [18] | [19]
inactive: all other assays above

O=CN1CCCCC1
not listed: [7] | [12] | [14] | [15] | [17] | [18] | [19] | [20]
inactive: all other assays above

Cc1nnc(C(=O)NC(C)(C)c2nc(C(=O)NCc3ccc(F)cc3)c(O)c(=O)n2C)o1
not listed: [6] | [15] | [17] | [18] | [19] | [20]
inactive: all other assays above

Cc1cc(C)c(N)c(Cl)c1
not listed: [3] | [17] | [18] | [19]
inactive: all other assays above

CCCC(=O)C(CC)Sc1ccoc1C (stereo not drawn)
not listed: [9] | [10] | [11] | [14] | [15] | [16] | [20]
inactive: all other assays above

C=CC(C)(CCC=C(C)C)OC(=O)C(C)C (stereo not drawn)
not listed: [3] | [17] | [18] | [19]
inactive: all other assays above
